The text below walks through data of PubChem BioAssay (NCATS).

Common to all, as to test: qHTS profiling for inhibitors of Plasmodium falciparum proliferation (AID 504749); further: nearly all actives have a fitted effect of over 60% in size
Conditions in all cases: P. falciparum in erythrocytes, SYBR Green DNA, 72 h; series mostly up to 28.7 µM
On the technique in general: Quantitative high-throughput screening tests each substance at several concentrations.

The test system of one assay is CP194. Put shortly:
(§1)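 P. falciparum-infected erythrocytes (0.3% parasitemia, 2.5% hematocrit final) were exposed to compounds for 72 h at 37 C in 5% CO2, then lysed with SYBR Green buffer overnight at room temperature; parasite DNA fluorescence was normalized to artemisinin and DMSO controls.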

In another assay the test system is CP201. The gist of the method: as §1
A further assay relates to CP203. Put shortly:
as §1

The subject of another assay is CP211. The gist of the method: as §1
Another assay has as its system CP215. Put shortly:
as §1

The test system of another assay is CP217. The gist of the method: as §1
The subject of another assay is CP237. Put shortly:
as §1

For the next assay, the system named is CP238. The gist of the method: as §1
The next assay has as its system CP247. Put shortly: as §1
Another assay relates to CP250. Put shortly:
as §1

Another assay concerns CP252. The gist of the method: as §1
Another assay deals with CP256. Put shortly: as §1
The subject of another assay is CP260. Put shortly:
as §1

The test system of a further assay is CP262. The gist of the method:
as §1

The test system of the next assay is CP265. The gist of the method:
as §1

A further assay concerns CP266. The gist of the method: as §1
Another assay has as its system CP268. Put shortly:
as §1

Another assay relates to CP269. The gist of the method:
as §1

The test system of a further assay is CP286. Put shortly: as §1
Another assay deals with CP291. The gist of the method:
as §1

Inconclusive results are not listed. Calls of active or inactive are those of the source. The call rests on the fitted dose curve; in most records, active means well fitted inhibition curve with a large enough effect; inconclusive means small, poorly fitted or top-dose-only effect; inactive means flat fitted curve, though single readings scatter.
Potency means the concentration at half of the fitted maximal effect.

Turning to `CCCCCCCCCCCCCC(=O)OCC(COP(=O)([O-])OCC[N+](C)(C)C)OC(=O)CCCCCCCCCCCCC` (stereo not given), the Potency entry with CP194, with CP201, in the assay on CP203, in the assay with CP211, in the assay with CP215 and in the assay with CP217 was “inactive” each time. The Potency result in the assay on CP237, with CP238, in the assay on CP247, with CP250, with CP252 and with CP256 was “inactive” throughout. The Potency result with CP260, with CP262, with CP265, in the assay with CP266, in the assay with CP268 and in the assay on CP269 was “inactive” each time. The Potency result with CP286 and with CP291 was “inactive” throughout.

`CCc1ccc(S(=O)(=O)O)cc1`: the Potency entry in the assay on CP194, in the assay on CP201, in the assay with CP203, with CP211, in the assay with CP215 and in the assay with CP217 was “inactive” in each case. Besides, the Potency result in the assay on CP237, in the assay with CP238, with CP247, in the assay with CP250, in the assay with CP252 and in the assay with CP256 was “inactive” each time. The Potency result in the assay on CP260, in the assay with CP262, in the assay with CP265, with CP266, in the assay with CP268 and in the assay with CP269 was “inactive” in each case. The Potency result with CP286 and in the assay with CP291 was “inactive” throughout.

With `c1ccc2ccccc2c1`, the Potency entry with CP194, in the assay on CP201, with CP203, in the assay with CP211, with CP215 and with CP217 was “inactive” each time. The Potency result in the assay on CP237, with CP238, in the assay with CP247, with CP250, with CP252 and with CP256 was “inactive” each time. Besides, the Potency entry in the assay on CP260, in the assay on CP262, with CP265, with CP266, in the assay on CP268 and with CP269 was “inactive” in each case. For the same molecule, the Potency entry in the assay on CP286 and in the assay on CP291 was “inactive” in each case.

`CCCCCCCCCCCCCCCCCC(=O)OC[C@@H](O)[C@H]1OC[C@H](O)[C@H]1O`: the Potency entry in the assay on CP194, in the assay on CP201, in the assay with CP203, in the assay with CP211, with CP215 and in the assay on CP217 was “inactive” throughout. Moreover, the Potency result in the assay on CP237, with CP238, in the assay with CP247, in the assay with CP250, with CP252 and with CP256 was “inactive” throughout. Also, the Potency result with CP260, in the assay on CP262, in the assay with CP265, in the assay on CP266, with CP268 and in the assay on CP269 was “inactive” throughout. Also, the Potency result in the assay with CP286 and in the assay with CP291 was “inactive” in each case.

For the molecule `O=C(O)C1=C(CSc2nnnn2CS(=O)(=O)O)CS[C@@H]2[C@H](NC(=O)[C@H](O)c3ccccc3)C(=O)N12`, the Potency result in the assay with CP194, in the assay with CP201, in the assay with CP203, in the assay with CP211, in the assay on CP215 and in the assay with CP217 was “inactive” each time. The Potency entry with CP237, in the assay with CP238, with CP247, in the assay with CP250, with CP252 and in the assay on CP256 was “inactive” each time. Besides, the Potency entry in the assay with CP260, with CP262, with CP265, with CP266, in the assay on CP268 and in the assay with CP269 was “inactive” each time. For the same molecule, the Potency result in the assay on CP286 and with CP291 was “inactive” in each case.

In the case of `CCCCCCCCCCCC(=O)OCC(O)CO` (stereo not given), the Potency entry with CP194, in the assay on CP201, in the assay on CP203, in the assay on CP211, in the assay on CP215 and with CP217 was “inactive” each time. Also, the Potency entry in the assay on CP237, in the assay on CP238, with CP247, in the assay on CP250, with CP252 and with CP256 was “inactive” each time. For the same molecule, the Potency entry in the assay on CP260, in the assay on CP262, with CP265, in the assay with CP266, in the assay on CP268 and in the assay with CP269 was “inactive” each time. For the same molecule, the Potency entry with CP286 and in the assay on CP291 was “inactive” each time.

Consider `CNC(=O)C[C@@H](N)C(=O)N[C@@H](C(=O)N[C@@H]1C(=O)N2[C@@H]1SC(C)(C)[C@@H]2C(=O)O)c1ccc(O)cc1`, for which the Potency result in the assay on CP194, in the assay with CP201, in the assay on CP203, in the assay with CP211, in the assay on CP215 and in the assay with CP217 was “inactive” each time. The Potency entry in the assay with CP237, with CP238, in the assay on CP247, with CP250, with CP252 and in the assay with CP256 was “inactive” in each case. Further, the Potency entry in the assay on CP260, in the assay on CP262, with CP265, with CP266, in the assay with CP268 and with CP269 was “inactive” in each case. Besides, the Potency result in the assay on CP286 and in the assay with CP291 was “inactive” in each case.

On to `CC(=O)Nc1ccc(OC(=O)c2ccccc2O)cc1`, for which the Potency result with CP194, in the assay on CP201, in the assay on CP203, in the assay with CP211, in the assay with CP215 and in the assay on CP217 was “inactive” throughout. Moreover, the Potency result with CP237, in the assay on CP238, in the assay on CP247, in the assay on CP250, in the assay with CP252 and in the assay with CP256 was “inactive” throughout. Besides, the Potency entry in the assay with CP260, in the assay on CP262, with CP265, in the assay with CP266, in the assay on CP268 and in the assay on CP269 was “inactive” throughout. The Potency result in the assay with CP286 and with CP291 was “inactive” each time.

Turning to `CCCc1ccc(C(=O)O)cc1`, the Potency entry with CP194, in the assay with CP201, in the assay on CP203, in the assay with CP211, in the assay on CP215 and in the assay on CP217 was “inactive” throughout. In addition, the Potency result in the assay on CP237, with CP238, with CP247, in the assay on CP250, in the assay with CP252 and in the assay with CP256 was “inactive” throughout. In addition, the Potency entry with CP260, with CP262, in the assay with CP265, in the assay with CP266, with CP268 and in the assay with CP269 was “inactive” throughout. For the same molecule, the Potency result in the assay with CP286 and in the assay with CP291 was “inactive” each time.

`CCCCCCCCCCCCCCCCCC(=O)OCC(C)O` (stereo not given): the Potency entry in the assay on CP194, in the assay with CP201, with CP203, in the assay with CP211, with CP215 and in the assay on CP217 was “inactive” throughout. In addition, the Potency result with CP237, in the assay with CP238, in the assay with CP247, in the assay with CP250, in the assay with CP252 and in the assay with CP256 was “inactive” throughout. Moreover, the Potency entry in the assay on CP260, with CP262, in the assay with CP265, in the assay on CP266, in the assay on CP268 and with CP269 was “inactive” throughout. Also, the Potency entry with CP286 and in the assay on CP291 was “inactive” in each case.

On to `C[C@H](O)CN(C)C`, for which the Potency entry with CP194, in the assay on CP201, with CP203, with CP211, with CP215 and in the assay on CP217 was “inactive” each time. In addition, the Potency entry in the assay on CP237, in the assay with CP238, in the assay on CP247, with CP250, in the assay on CP252 and in the assay on CP256 was “inactive” each time. Moreover, the Potency result with CP260, in the assay with CP262, in the assay with CP265, with CP266, in the assay on CP268 and with CP269 was “inactive” throughout. For the same molecule, the Potency entry in the assay with CP286 and in the assay on CP291 was “inactive” in each case.

Consider `FCOC(C(F)(F)F)C(F)(F)F`, for which the Potency result in the assay with CP194, with CP201, in the assay on CP203, with CP211, in the assay with CP215 and with CP217 was “inactive” in each case. Moreover, the Potency entry in the assay on CP237, in the assay on CP238, in the assay on CP247, in the assay on CP250, in the assay on CP252 and in the assay with CP256 was “inactive” in each case. Moreover, the Potency result with CP260, in the assay on CP262, in the assay with CP265, in the assay with CP266, with CP268 and in the assay with CP269 was “inactive” throughout. Also, the Potency result in the assay with CP286 and in the assay on CP291 was “inactive” throughout.

Take `NCCN`: the Potency entry with CP194, in the assay with CP201, in the assay on CP203, in the assay on CP211, in the assay with CP215 and in the assay on CP217 was “inactive” throughout. For the same molecule, the Potency entry in the assay with CP237, with CP238, with CP247, in the assay with CP250, in the assay with CP252 and in the assay on CP256 was “inactive” each time. In addition, the Potency entry in the assay on CP260, in the assay with CP262, in the assay on CP265, with CP266, in the assay on CP268 and in the assay with CP269 was “inactive” each time. Besides, the Potency entry with CP286 and with CP291 was “inactive” throughout.

In the case of `O=C1CCC(c2ccccc2)(C2CCN(Cc3ccccc3)CC2)C(=O)N1` (stereo not given), the Potency result in the assay on CP194, with CP201, in the assay with CP203, with CP211, in the assay on CP215 and with CP217 was “inactive” each time. Besides, the Potency result with CP238, in the assay with CP247, in the assay with CP250, in the assay on CP252, with CP256 and with CP260 was “inactive” in each case. Also, the Potency result in the assay with CP262, in the assay on CP265, with CP266, in the assay on CP268, with CP269 and with CP286 was “inactive” in each case. In addition, the Potency result with CP291 is “inactive”. Also, in the assay with CP237, the Potency is 11.2 µM (active).
